# This is a sample that favours compounds with a hit; in the whole collection about 2.8% have one here.
# POLB inh – blocks human DNA polymerase beta activity; 340,000 compounds, 1.3% hits; Potency, µM (doses to about 114 µM), hits mostly inhibitors; Pol beta primer extension/strand displacement, fluorescence kinetic; P06746; AID 485314
#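 Homogeneous kinetic assay of primer extension and strand displacement by 10 nM Pol beta, preincubated 15 min at room temperature with compound before 50 nM substrate (final) was added. Read at 0 and 10 min; four-parameter Hill fit.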
# POLI inh – DNA polymerase iota (human) inhibition. Q9UNA4. Pol iota fluorescent replication assay, 10 min. Potency, µM (titrated, usually from 115 µM), actives largely listed as inhibitors. 390,000 compounds, 1% hits. AID 588590
#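 Pol iota at 10 nM preincubated 15 min with compounds at room temperature; reaction started with fluorescent substrate, 50 nM final. Fluorescence read kinetically at 0 and 10 min; buffer-only wells as negative control.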
# Pol kappa inh – blocks human DNA polymerase kappa activity. purified Pol kappa, fluorescent DNA synthesis assay, 10 min. Q9UBT6. 400,000 compounds, 0.53% hits. Potency, µM (highest dose often 107 µM), actives largely listed as inhibitors
#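 Readout: fluorescence, taken kinetically at 0 and 10 min. Conditions: 10 nM Pol kappa, 15 min RT compound preincubation, 50 nM substrate final. Controls: enzyme-free buffer wells.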
# PI5P4K alpha inh – blocks human PI5P4K alpha kinase activity | AID 652105 | PI5P4Kalpha enzyme, ADP-Glo luminescence, 60 min; active compounds read low | max response, % | 330,000 compounds, 1.2% hits; active = max response of -50% or lower; inconclusive = between -30% and -50%; inactive = -30% or higher; note: value at the top dose of about 77 µM
#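 Quantitative HTS of the MLSMR library against PI5P4Kalpha with substrate. ATP added last at 5 microM final; room temperature, 60 minutes. Remaining ATP depleted, ADP converted and read as luminescence.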
# POLH inh – blocks human DNA polymerase eta activity. 390,000 compounds, 1.2% hits. Potency, µM (series often up to 114 µM), most hits filed as inhibitors. recombinant Pol eta, fluorescent DNA replication assay. Q9Y253
#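 Pol eta (10 nM) was preincubated with compounds for 15 min at room temperature, after which fluorescent replication substrate (50 nM final) was added to start the reaction. Fluorescence was read kinetically at 0 and 10 min.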
# WRN inhibitor – WRN helicase (human) inhibition; Q14191; WRN helicase unwinding, fluorescent forked duplex, kinetic; Potency, µM (series often up to 114 µM), most hits filed as inhibitors; 360,000 compounds, 0.46% hits; AID 651768; note: nearly all actives have a fitted effect of over 55% in size
#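 Screening of the MLSMR collection measured strand separation of a quenched forked DNA duplex (100 nM) by 20 nM WRN with 2 mM ATP, all final. Compounds were preincubated with enzyme 15 min at room temperature.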
# A number is an active result; - = inactive; ? = inconclusive; . = not tested or not shown; [ ] = dose if it differs, or a comment. Unless noted, calls come from the whole dose curve; as a rule, active = well fitted curve in the direction sought with a large enough effect; inconclusive = small, poorly fitted or top-dose-only effect, or another doubt; inactive = no such curve, though single readings can be large; an effect the other way counts as inactive or inconclusive.
SMILES,POLB inh,POLI inh,Pol kappa inh,PI5P4K alpha inh,POLH inh,WRN inhibitor
CCC1=Nc2cc(C(=O)NCc3ccco3)ccc2Sc2ccccc21,-,-,-,-,-,-
Cc1cc(C)cc(NS(=O)(=O)c2ccc3[nH]cc(C(=O)NC4CCCCC4)c(=O)c3c2)c1,?,-,-,.,-,.
O=C(NCCSc1ccc(Br)cc1)c1ccc2nc[nH]c2c1,40µM,20µM,-,?,22µM,-
COc1ccc(-n2nnnc2SCC(=O)Nc2ccc3c(c2)OCCO3)cc1OC,-,50.1µM,-,-,?,-
CCOC(=O)C1=C(O)c2ccccc2C(=O)/C1=C\c1ccc(C)cc1,-,?,-,-56,?,45µM
Nc1ccc2cc3ccc(N)cc3nc2c1,.,.,9.5µM,.,.,.
N#CCC(N)=C(C#N)C#N,-,-,-,-76,-,-
Cc1ccc(SC[C@H](Cc2ccccc2)N2CC[C@@H](C(C)(C)C)CCC2=O)cc1,.,-,-,.,.,.
Cc1cc(C)c(NC(=O)COc2ccc(-n3cnnn3)cc2)c(C)c1,-,?,-,-,-,-
Cc1ccc(S(=O)(=O)N2CCN(c3nc(-c4cccs4)nc4ccccc34)CC2)cc1,.,-,-,.,.,.
O=C1/C(=C\c2ccc(O)c(O)c2)SC(=S)N1Cc1ccccc1,?,22µM,-,?,-,11µM
Cc1cccc(NC(=O)COc2ccccc2C(=O)Nc2ccccc2)c1,.,-,-,.,.,.
O=c1cc(O)c2c(=O)n(-c3ccccc3)c3ccccc3c2o1,22µM,-,-,-,?,-
CSC1=NS(=O)(=O)c2c(C)nn(C)c2S1,-,-,-,-76,-,-
Cn1c(=O)oc2cc(S(=O)(=O)Nc3ccc(C(=O)O)cc3)ccc21,?,?,-,-,89µM,-[11.6 µM]
COc1cc(C2Nc3cccc4cccc(c34)N2)cc(OC)c1O,45µM,?,-,.,?,-[11.6 µM]
Cn1c(=O)c2c(-c3ccc(Br)cc3)n(Cc3ccc(F)cc3)cc2n(C)c1=O,-,89.1µM,?,.,-,.
O=C(O)CSc1ncnc2scc(-c3ccccc3)c12,-,-,-,-76,-,-
CCNC(=O)NC(=O)COC(=O)c1ccccc1SCC(=O)NC(=O)NCC,-,?,-,-63,-,?
c1ccc2c(c1)sc[n+]2CCC1CCCCC1,.,-,-,.,.,.
COc1cc(/C=N/Nc2ccc(Cl)c(C(=O)O)c2)ccc1OC(=O)c1ccc(F)cc1,-,?,-,-,79µM,-[11.6 µM]
CC(C)n1nnnc1C1c2ccccc2C(=O)N1Cc1ccccc1 (centres undefined),.,.,.,-,.,-
Cc1ccc2c(CC(=O)N3CCN(S(=O)(=O)c4ccccc4)CC3)coc2c1,.,?,?,?,32µM,?
O=c1oc2ccccc2nc1/C=C(\O)c1ccccc1,-,-,-,-,-,-[11.6 µM]
CCOC(=O)c1c(NC(=O)c2cc3nc(-c4ccccc4)cc(C(F)(F)F)n3n2)sc2c1CCC(C)C2 (centres undefined),-,-,-,.,-,.
SMILES,POLB inh,POLI inh,Pol kappa inh,PI5P4K alpha inh,POLH inh,WRN inhibitor
C=CCc1cccc(/C=C/c2cc(=O)c3ccccc3[nH]2)c1O,40µM,?,-,-,?,-[11.6 µM]
Cc1ccc(NC(=O)C(CC(C)C)N2Cc3ccccc3C2=O)cc1F (centres undefined),-,-,-,.,-,.
CC(=O)c1sc2nc(C)c3c(c2c1N)CCCC3,-,-,-,-,-,-
COc1ccc(C(=O)O)c(O)c1OC,.,.,-,.,.,.
CCOC(=O)c1c(NC(=O)C2CC(Cl)=CCC2C(=O)O)sc2c1CCCCC2 (centres undefined),35µM,-,-,-,-,-
O=c1c(S(=O)(=O)c2ccccc2)cn(Cc2ccc(F)cc2)c2cc(N3CCCC3)c(F)cc12,-,-,-,.,-,.
CN=C(c1ccc(C)cc1)n1c(=S)nc(-c2ccc(C)cc2)n(C)c1=S,-,-,-,-,-,-
O=S(=O)(Nc1nc(-c2ccccc2)cs1)c1cccc(C(F)(F)F)c1,-,-,-,-,-,-

# High-throughput results: PubChem BioAssay, National Center for Advancing Translational Sciences (NCATS)
